One may read the inhibition as the relative decrease from the control value, in per cent.

Activity calls are given as the source filed them.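 How the source made its calls, unless noted: active means inhibition above 20% together with a positive visual image hit; inconclusive means visual image hit but inhibition not above 20%; inactive means no visual image hit.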

Consider ten compounds from PubChem BioAssay.

A short description of assay [1]: inhibitors of TNFa-induced NFkB p65 translocation, primary screen, imaging, HUVEC, MLSMR starter and 10KST1 sets (AID 438).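 Further: compound added about 3h40 before a 20 min TNFalpha stimulation.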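 On inhibition: signal is the nuclear over cytoplasmic p65 intensity ratio per well.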 The settings on record: HUVEC TNFa-induced p65 nuclear translocation; cell count: measured here: nuclei count (cytotoxicity indicator), at 2.08 µM; inhibition: at 2 µM, stronger effect = higher value, 0% TNFa-plus-vehicle, 100% no-TNFa wells.
Assay [2] in a line: inhibitors of mutant huntingtin aggregation, primary screen, imaging, exon1htt(103Q)mCFP cells, high-content imaging (AID 483;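 active means visual image review flags a hit and inhibition of aggregation exceeds 20%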;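 further: compound exposure lasted 3 days before fixation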;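 on nuclei count: percent of the per-plate median nuclei count of sample wells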). The settings on record: exon1htt(103Q)mCFP cell line, aggregate imaging, at 2 µM; inhibition of aggregation: stronger effect = higher value; nuclei count: measured here: cell count, toxicity.
Assay [3] in a line: inhibitors of E-selectin induction by TNFa, primary screen, imaging, HUVEC, immunofluorescence, MLSMR starter and 10KST1 sets (AID 487;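 active means visually confirmed hit in the image check and inhibition above 20%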;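 on inhibition: signal is fraction of cell area covered by stained E-selectin grains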;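 on nuclei count: 100% = median nuclei count of all wells on the same plate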). The following applies: HUVEC TNFalpha-induced E-selectin immunofluorescence imaging, at 2 µM; inhibition: stronger effect = higher value; nuclei count: measured here: cell number, toxicity.
Assay [4] deals with Voltage-gated potassium channel subunit beta-2 (Rattus norvegicus) (UniProt P62483). The assay is described as follows: KvBeta enzyme negative modulators, primary screen, biochemical, NADPH fluorescence (AID 622;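 active means fluorescence slope higher than the sample average by over 3 SD, cut at about -0.22 in these data, passing the limit was not always enough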;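 further: slope of raw intensity against log time taken from 70 to 1610 s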). The settings on record: recombinant KvBeta, 4-cyanobenzaldehyde reduction, at 10 µM, stronger effect = higher value.
Sequence of Voltage-gated potassium channel subunit beta-2 (Rattus norvegicus) (P62483 whole entry, looked up): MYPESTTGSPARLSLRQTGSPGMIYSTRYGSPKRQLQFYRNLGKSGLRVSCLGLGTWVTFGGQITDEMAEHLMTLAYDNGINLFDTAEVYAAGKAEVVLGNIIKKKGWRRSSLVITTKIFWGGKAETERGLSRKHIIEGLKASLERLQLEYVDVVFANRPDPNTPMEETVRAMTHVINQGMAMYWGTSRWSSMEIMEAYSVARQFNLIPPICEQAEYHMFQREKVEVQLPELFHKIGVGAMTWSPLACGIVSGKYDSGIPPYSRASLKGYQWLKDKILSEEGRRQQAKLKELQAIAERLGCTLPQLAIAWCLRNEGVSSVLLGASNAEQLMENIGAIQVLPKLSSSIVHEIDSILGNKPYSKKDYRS
The target is the same in assay [5]. The assay is described as follows: KvBeta positive modulators, primary screen, biochemical, NADPH fluorescence (AID 623;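 active means NADPH fluorescence slope more negative than the mean of all samples by about 3 SD, 99.7% confidence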;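 further: fluorescence intensity change per second fitted from 20 to 320 s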). The following applies: Recombinant KvBeta, NADPH fluorescence decrease slope, 10 min; at 10 µM; stronger effect = lower value.
The target of assay [6] is Alpha-2C adrenergic receptor (Homo sapiens) (UniProt P18825). The assay is described as follows: modulators of alpha2C/GIRK thallium flux, primary screen, cell-based, HEK293 alpha2C/GIRK1/2 (AID 624;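 active means fluorescence slope after compound addition differing from the mean of all screened samples at 99.7% confidence, in either direction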;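 further: slope of fluorescence ratio to pre-addition baseline per second over 15 to 24 s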). The settings on record: thallium flux BTC fluorescence, at 10 µM, actives lie on both sides.
Sequence of Alpha-2C adrenergic receptor (Homo sapiens) (P18825 whole entry, looked up): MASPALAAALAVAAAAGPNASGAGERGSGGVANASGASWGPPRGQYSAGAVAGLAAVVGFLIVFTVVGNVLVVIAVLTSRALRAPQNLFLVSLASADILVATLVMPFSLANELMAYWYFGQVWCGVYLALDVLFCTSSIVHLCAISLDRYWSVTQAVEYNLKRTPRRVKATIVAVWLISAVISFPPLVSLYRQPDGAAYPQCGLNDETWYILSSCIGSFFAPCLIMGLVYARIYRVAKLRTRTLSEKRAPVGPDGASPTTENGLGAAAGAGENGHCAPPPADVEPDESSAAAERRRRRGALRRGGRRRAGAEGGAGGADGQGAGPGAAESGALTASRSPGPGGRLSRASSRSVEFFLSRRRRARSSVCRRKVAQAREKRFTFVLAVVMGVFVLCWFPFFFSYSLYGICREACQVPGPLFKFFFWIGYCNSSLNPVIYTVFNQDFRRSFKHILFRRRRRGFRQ
Assay [7] can be described thus: inhibitors of Sendai virus-induced IRF3 signaling, primary screen, TLR/RLR signaling modifier project, cell-based, Sendai virus stimulus, luciferase, 10K MLSCN set (AID 602276;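 active means inhibition at or above 50% at 10 µM; inactive means inhibition below 50%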;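 further: firefly luciferase from ISG56 promoter only with Renilla not read in this screen; 0% = Sendai virus plus DMSO and 100% = medium plus DMSO without virus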). The settings on record: HEK293 RL24 IRF3 luciferase reporter, at 10 µM, stronger effect = higher value.
A short description of assay [8]: inhibitors of poly I:C-induced TLR3 signaling, primary screen, cell-based, poly I:C stimulus, luciferase, 10K MLSCN set (AID 602277;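 active means inhibition of the reporter signal at or above 50%; inactive means inhibition below 50%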). The following applies: HEK293-TLR3 RL24 IRF3 luciferase reporter, at 10 µM, stronger effect = higher value. In general terms: Reporter assays use an easily measured gene product as a stand-in for the process of interest.

Turning to `CN1CCN(C(=O)C2CCN(S(=O)(=O)c3ccc4c(c3)oc(=O)n4C)CC2)CC1`, in assay [1], the cell count amounted to 554. Further, the inhibition in assay [1] was -4.7% (inactive); in assay [3], -22% (inactive); in assay [7], 8.49% (inactive); in assay [8], 23.9% (inactive). Further, in assay [2], the inhibition of aggregation was 8.3% (inactive). Further, the results for the nuclei count in assay [2] and in assay [3] were 100% and 116%, respectively. Besides, the fluorescence slope in assay [4] was -0.59 (inactive). For the same compound, in assay [5], the NADPH fluorescence slope is -2.4e-05 (inactive). For the same compound, the slope in assay [6] is 0.00694 (inactive).

For the compound `COc1ccc(S(=O)(=O)Nc2ccc(F)c(F)c2)cc1Cl`, the cell count in assay [1] was 723. The inhibition in assay [1] is 8.5% (inactive); in assay [3] it was -8.3% (inactive); in assay [7], 8.01% (inactive); in assay [8], 31.5% (inactive). Moreover, the inhibition of aggregation in assay [2] was 5.1% (inactive). Further, the nuclei count in assay [2] was found to be 102%; in assay [3], 98.5%. Further, the fluorescence slope in assay [4] is -0.496 (inactive). For the same compound, the NADPH fluorescence slope in assay [5] was -1.9e-05 (inactive). In addition, the slope in assay [6] was 0.0057 (inactive).

As for `O=C1CCCC(O)=C1C=Nc1ccc2c(c1)oc1ccccc12`, the cell count in assay [1] amounted to 403. In addition, the inhibition in assay [1] was 1.7% (inactive); in assay [3], 24.8% (inactive); in assay [7] it was -23% (inactive); in assay [8], -100% (inactive). In addition, in assay [2], the inhibition of aggregation was -0.4% (inactive). Further, the nuclei count in assay [2] was determined as 95.2%; in assay [3], 106%. The fluorescence slope in assay [4] was -0.09 (active). The NADPH fluorescence slope in assay [5] was 1.4e-05 (inactive). The slope in assay [6] is 0.00678 (inactive).

Consider `CCCOc1ccc(OCCSc2ncccn2)cc1`, for which the cell count in assay [1] turned out to be 811. In addition, the inhibition in assay [1] is -13% (inactive); in assay [3], -93.3% (inactive); in assay [7], -39.4% (inactive); in assay [8] it was -92% (inactive). Moreover, the inhibition of aggregation in assay [2] is 24.7% (inactive). The nuclei count in assay [2] and in assay [3] was 108% in each case. The fluorescence slope in assay [4] was -0.454 (inactive). The NADPH fluorescence slope in assay [5] is 2.1e-05 (inactive). Moreover, in assay [6], the slope was 0.0061 (inactive).

Consider `Cn1c(SCC(N)=O)nnc1C1CCN(C(=O)NCc2ccccc2)CC1`, for which the cell count in assay [1] stood at 325. Moreover, the inhibition in assay [1] was 6.8% (inactive); in assay [3], -74.7% (inactive); in assay [7], 5.51% (inactive); in assay [8] it was 21.8% (inactive). The inhibition of aggregation in assay [2] is -6.1% (inactive). The nuclei count in assay [2] was 99.8%; in assay [3], 108%. In addition, the fluorescence slope in assay [4] was -0.385 (inactive). For the same compound, the NADPH fluorescence slope in assay [5] was -5.9e-05 (inactive). Also, the slope in assay [6] was 0.00348 (inactive).

`CCOC(=O)C(CC)Sc1nc2c(c(=O)[nH]c(=O)n2C)n1C/C=C(/C)Cl` (stereo not given): the cell count in assay [1] is 775. Moreover, the inhibition in assay [1] is -12.9% (inactive); in assay [3], 18.5% (inactive); in assay [7], 14.5% (inactive); in assay [8], 19.1% (inactive). Further, the inhibition of aggregation in assay [2] was 18% (inactive). The nuclei count in assay [2] was 96.3%; in assay [3], 106%. In addition, in assay [4], the fluorescence slope was -0.601 (inactive). For the same compound, the NADPH fluorescence slope in assay [5] was -6.7e-05 (inactive). The slope in assay [6] was 0.00361 (inactive).

As to `Cn1cc(Cl)c(C(=O)NC2CCCC2)n1`, in assay [1], the cell count stood at 452. In addition, the inhibition is -8.5% (inactive) in assay [1], -25.2% (inactive) in assay [3], -2.09% (inactive) in assay [7] and 4.05% (inactive) in assay [8]. In addition, in assay [2], the inhibition of aggregation is 26.8% (inactive). Further, the nuclei count in assay [2] came to 64.4%; in assay [3] it was 104%. In addition, the fluorescence slope in assay [4] was -0.594 (inactive). In assay [5], the NADPH fluorescence slope is -3.1e-05 (inactive). The slope in assay [6] was 0.00694 (inactive).

Take `Cc1cc(Cl)ccc1OCC(=O)Nn1c(C)ccc1C`: the cell count in assay [1] was determined as 480. The inhibition in assay [1] was -4.9% (inactive); in assay [3] it was -16.2% (inactive); in assay [7], 11.6% (inactive); in assay [8], 15.5% (inactive). For the same compound, the inhibition of aggregation in assay [2] is -6.4% (inactive). Further, the nuclei count in assay [2] was 94.5%; in assay [3], 136%. The fluorescence slope in assay [4] is -0.525 (inactive). The NADPH fluorescence slope in assay [5] is -3.9e-05 (inactive). Also, in assay [6], the slope is 0.00483 (inactive).

`CC(C)CC(c1nnnn1CC1CCCO1)N1CCN(Cc2ccc3c(c2)OCO3)CC1` (stereo not given): in assay [1], the cell count amounted to 474. The inhibition in assay [1] was 1% (inactive); in assay [3], -21.2% (inactive); in assay [7], -28.6% (inactive); in assay [8] it was 25% (inactive). Also, the inhibition of aggregation in assay [2] is -18.9% (inactive). The nuclei count was determined as 129% in assay [2] and 111% in assay [3]. Moreover, the fluorescence slope in assay [4] was -0.472 (inactive). Also, in assay [5], the NADPH fluorescence slope is -3.8e-05 (inactive). The slope in assay [6] was 0.00652 (inactive).

In the case of `Cc1ccc(/C=c2\sc3nc(-c4ccccc4Br)nn3c2=O)o1`, the cell count in assay [1] was found to be 277. Also, the inhibition in assay [1] is -5% (inactive); in assay [3], -9.5% (inactive); in assay [7], 12.3% (inactive); in assay [8], 18.9% (inactive). Also, the inhibition of aggregation in assay [2] was 39.3% (active). For the same compound, the nuclei count in assay [2] came to 92.3%; in assay [3], 94.1%. The fluorescence slope in assay [4] was -0.577 (inactive). In addition, the NADPH fluorescence slope in assay [5] was -5.1e-05 (inactive). In addition, the slope in assay [6] is 0.00296 (inactive).
